The source made the active and inactive calls.
What was measured:
[1] = A549 cell viability effects, profiling panel, calcein-AM fluorescence, 48 h, basal (AID 1162); details: higher = more signal
[2] = adipocyte viability effects, profiling panel, cell-based, 3T3-L1 adipocytes, calcein-AM fluorescence, 48 h, basal (AID 1163); details: 3T3-L1 adipocytes viability, higher = more signal
[3] = HepG2 cell viability effects, profiling panel, calcein-AM fluorescence, 48 h, basal (AID 1164); details: higher = more signal
[4] = MM1S cell viability effects, profiling panel, calcein-AM fluorescence, 48 h, basal (AID 1165); details: higher = more signal;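 also: viability of MM1S multiple myeloma cells under basal unstimulated conditions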
[5] = basal RPMI8226 viability, no added stimulus, profiling panel, cell-based, calcein-AM fluorescence, 48 h, PK04 Diversity Set (AID 1166); details: RPMI8226 myeloma viability, higher = more signal;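 also: cells grown under basal conditions without added stimulus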
[6] = basal HepG2 mitochondrial membrane potential changes, profiling panel, cell-based, JC-1 fluorescence, 24 h, 100 nL compound (AID 1167); details: higher = more signal
[7] = basal 3T3-L1 adipocyte mitochondrial potential changes, profiling panel, cell-based, JC-1 fluorescence, 3T3-L1 adipocytes, 24 h, 100 nL compound (AID 1168); details: JC-1 mitochondrial fluorescence, higher = more signal, called active from +8 up or from −8 down
[8] = basal RPMI8226 mitochondrial membrane potential changes, profiling panel, cell-based, JC-1 fluorescence, 24 h, 100 nL compound (AID 1169); details: RPMI8226 myeloma, JC-1 mitochondrial potential fluorescence, higher = more signal
[9] = basal MM1S mitochondrial membrane potential changes, profiling panel, cell-based, JC-1 fluorescence, 24 h, 100 nL compound (AID 1170); details: higher = more signal
[10] = A549 lung cancer cell viability effects, profiling panel, resazurin fluorescence, 24 h, PK04 Diversity Set (AID 1171); details: higher = more signal, called active from +8 up or from −8 down
Also: test concentration not given here.

| SMILES | z-score [1] | z-score [2] | z-score [3] | z-score [4] | z-score [5] | z-score [6] | z-score [7] | z-score [8] | z-score [9] | z-score [10] |
| --- | --- | --- | --- | --- | --- | --- | --- | --- | --- | --- |
| COc1ccc([Si](C)(C)[C@H]2[C@H](CC(=O)N3CCC[C@H]3CO)O[C@@]3(C(=O)N(C)c4c(Br)cc(C)cc43)[C@@H]2C)cc1 | 0.709 | -0.333 | -0.232 | 0.0328 | -0.63 | 0.604 | 0.123 (inactive) | -0.126 | -0.468 | 0.809 (inactive) |
| COc1c(C)cc(-c2cc3c(c(CCc4ccccc4)n2)[Si](C(C)C)(C(C)C)O[C@H]3c2ccccc2)cc1C | -0.216 | -0.945 | 0.297 | -3.19 | -3.11 | -2.39 | -0.729 (inactive) | -1.04 | -1.24 | 0.453 (inactive) |
| C[C@]1(C(=O)NCC(F)(F)F)c2ccccc2C(=O)N(Cc2cc(C(F)(F)F)cc(C(F)(F)F)c2)[C@H]1c1ccc(CO)cc1 | 1.82 | 0.441 | 1.51 | 0.24 | 1.11 | 1.23 | 0.436 (inactive) | 0.412 | 0.0741 | 0.476 (inactive) |
| Cc1ccc(S[C@]2(C(=O)NC3CC3)CC(=O)N(C3Cc4ccccc4C3)[C@@H]2c2ccc(CO)cc2I)cc1 | 0.828 | 0.689 | 0.193 | -2.21 | -1.9 | -0.24 | -0.411 (inactive) | -0.502 | -0.499 | 0.395 (inactive) |
| COC(=O)[C@@]1(Cc2ccc(F)cc2)[C@H]2c3cc(C(=O)N(C)C)n(Cc4cccc5ccccc45)c3C[C@H]2CN1C(=O)c1ccccc1 | -0.994 | -0.296 | 0.156 | -0.0591 | -0.489 | -0.0443 | -2.25 (inactive) | -0.207 | -0.774 | 0.0731 (inactive) |
| CC[C@H]1C2=C3C(CC[C@H]4C(OCc5ccc(F)cc5C(F)(F)F)OC[C@](C)([C@@H]34)N(C(=O)OC(C)(C)C)C2)C(COC(C)=O)C1COC(C)=O (stereo not given in full) | -0.128 | -0.154 | 0.228 | -0.814 | -2.5 | 3.43 | -1.43 (inactive) | -0.555 | -1.29 | 0.226 (inactive) |
| COc1cc(Cc2cc3c(c(CCc4ccccc4)n2)[Si](C(C)C)(C(C)C)O[C@H]3c2ccccc2)cc(OC)c1OC | -4.59 | -0.515 | -3.15 | -3.14 | -3.71 | -3.44 | 0.0754 (inactive) | -0.548 | -0.663 | -1.24 (inactive) |
| COc1ccc(NN2C(C(O)c3ccccc3)C=CC3C(=O)N(C4CCCCC4)C(=O)C32)cc1 (stereo not given) | -0.408 | -0.503 | 0.0544 | -1.37 | -1.82 | -0.536 | 0.0258 (inactive) | -0.335 | -0.253 | 1.67 (inactive) |
| Cc1ccc(S[C@]2(C(=O)NC(C)C)CC(=O)N(Cc3ccccc3)[C@@H]2c2ccc(CO)cc2)cc1 | 1.72 | -0.089 | 1.15 | 0.0456 | 1.23 | 1.18 | 0.391 (inactive) | 0.135 | -0.177 | -0.3 (inactive) |
| CCOC(=O)C1=CC[C@@H](c2ccccc2)N(S(=O)(=O)c2ccc(C)cc2)[C@@H]1C#N | 0.25 | -0.415 | 0.278 | -3.21 | -2.77 | 0.43 | 0.726 (inactive) | -0.791 | -2.41 | 0.433 (inactive) |
| COCCCNC(=O)[C@@]1(Cc2ccccc2I)c2ccccc2C(=O)N(Cc2ccccc2C(F)(F)F)[C@H]1c1ccc(CO)cc1 | -0.369 | -0.884 | -0.305 | -1.14 | -1.61 | 0.405 | -1.19 (inactive) | -0.578 | -0.553 | 1.77 (inactive) |
| CCCCN1CC=CC23O[C@@H]4C=CCCOC(=O)C4[C@H]2C(=O)N(CCO)[C@@H]3C1=O (stereo not given in full) | -0.725 | 0.0904 | -2.09 | 0.303 | -0.105 | -0.508 | 0.0409 (inactive) | 0.0612 | 0.37 | -0.288 (inactive) |
| C[C@]12C(=O)N(CCO)[C@@H]3C(=O)N(c4ccc(Cl)cc4)CC=CC31O[C@@H]1/C=C\CCCOC(=O)C12 (stereo not given in full) | 0.614 | 1.38 | 0.488 | 0.971 | -0.966 | -0.646 | -0.766 (inactive) | -0.129 | 1.61 | -1.3 (inactive) |
| COC(=O)C(CC#Cc1ccc2c(c1)[C@]1(C(=O)N2)[C@H](c2ccc(OCCO)cc2)N2[C@H](c3ccccc3)[C@H](c3ccccc3)OC(=O)[C@H]2[C@@H]1C(N)=O)C(=O)OC | -0.729 | 0.251 | -0.188 | -2.2 | -1.68 | -0.68 | 0.81 (inactive) | -1.12 | -0.927 | -0.0032 (inactive) |
| C=C[C@H](OC)[C@@H](O)c1ccc(OC)c(O)c1 | -0.107 | -0.678 | 1.69 | -0.166 | -0.991 | 1.26 | 0.503 (inactive) | 0.5 | 0.443 | -0.112 (inactive) |
| CN(C)CCCC[C@@H]1NC(=O)[C@H]2C[C@@H](C(=O)NCCCCCCNC(=O)CS)[C@@H](c3cccc(OCCO)c3)N2C1=O | -0.234 | -0.288 | -0.384 | -0.315 | -0.357 | -1.27 | -0.0363 (inactive) | 0.503 | -0.177 | 0.0246 (inactive) |

Reference: PubChem BioAssay
